Shown are actives, neighbours in structure and some others; about 4.7% of the full set was active somewhere.
MLLE-PAM2 inh: blocks PAM2 peptide binding to the PABP1 MLLE domain; P11940; GST-MLLE / FITC-PAM2 fluorescence polarization; inhibition, % at 20 µM; 0.36% of 360,000 active; AID 588489; in the data active = inhibition above about 35%, passing the limit was not always enough
Target sequence (P11940 whole entry, looked up, the tested form may be a part): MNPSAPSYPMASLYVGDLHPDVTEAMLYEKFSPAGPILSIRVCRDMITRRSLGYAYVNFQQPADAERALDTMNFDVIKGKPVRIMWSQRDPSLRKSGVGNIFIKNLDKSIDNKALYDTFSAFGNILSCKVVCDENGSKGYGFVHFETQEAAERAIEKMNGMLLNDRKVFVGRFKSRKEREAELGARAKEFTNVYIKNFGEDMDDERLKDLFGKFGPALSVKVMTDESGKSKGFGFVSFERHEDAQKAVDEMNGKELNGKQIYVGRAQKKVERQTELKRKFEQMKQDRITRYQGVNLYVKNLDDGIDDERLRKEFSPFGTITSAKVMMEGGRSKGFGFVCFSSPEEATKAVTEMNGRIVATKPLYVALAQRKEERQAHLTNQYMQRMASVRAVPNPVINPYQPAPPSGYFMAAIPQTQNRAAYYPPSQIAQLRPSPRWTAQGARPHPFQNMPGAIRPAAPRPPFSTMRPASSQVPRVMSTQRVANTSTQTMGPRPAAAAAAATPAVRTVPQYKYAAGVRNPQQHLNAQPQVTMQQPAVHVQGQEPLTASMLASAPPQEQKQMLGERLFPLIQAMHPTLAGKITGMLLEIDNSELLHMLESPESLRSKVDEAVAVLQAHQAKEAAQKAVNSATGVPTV
PABP FP inh: PABP-poly(A) binding inhibition | inhibition, % at 35 µM | AID 2014 | 1% of 290,000 active | P11940 | PABP-poly(A) RNA binding, fluorescence polarization;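 note: calls also rest on retests at 20 µM and on dose response follow-up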
eIF4H FP inh: inhibitors of RNA binding by human eIF4H | AID 2012 | 0.94% of 290,000 active | eIF4H fluorescence polarization binding assay | inhibition, % at 35 µM;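 note: calls also rest on retests at 20 µM and on dose response follow-up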
Efflux pump mplx: inhibitors of Candida antifungal efflux pumps expressed in yeast; S. cerevisiae Candida pump triplex, Nile Red efflux; inhibition, % at 10 µM; AID 485275; 0.44% of 330,000 active;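 active = plate passing quality check with inhibition over a set limit, or well fluorescence over plate mean plus 4 SD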;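 note: Nile Red retained in pooled yeast measured as flow cytometry median fluorescence; higher means more Nile Red kept so more efflux inhibition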
UBC9 SUMO inh: SUMOylation inhibition | P63279 | HTRF SUMOylation assay, SAE1/SAE2 + UBC9, in vitro | inhibition, % at 35 µM | 0.36% of 290,000 active | AID 2006; in the data active = inhibition above about 50%, passing the limit was not always enough
ALR H2O2 inh: blocks human ALR sulfhydryl oxidase activity. inhibition, % (no concentration beside the values). purified ALR, DTT oxidation, H2O2 HRP-luminol luminescence. AID 485317. P55789. 3.8% of 290,000 active;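 active = mean replicate inhibition above about 79%, with every replicate also reaching it, limit read from the data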
Hits are given with their value; n = inactive; u = inconclusive; x = no result given; + = active, no number. Unless noted, the rule behind the calls is not given here.

SMILES	MLLE-PAM2 inh	PABP FP inh	eIF4H FP inh	Efflux pump mplx	UBC9 SUMO inh	ALR H2O2 inh
O=C(O)COc1ccccc1/C=C1\C(=O)Nc2ccc(Br)cc21	n	n	n	n	n	98
Cc1ccc(Cl)c(NC(=O)COC(=O)c2nn(-c3ccccc3)cc2O)c1Cl	n	x	x	n	x	n
CCCOC(=O)c1ccc(Oc2cn[nH]c2-c2ccc(O)cc2O)cc1	n	n	n	n	n	85
Cc1ccnc(SCCn2c(N3CCOCC3)nc3c2c(=O)[nH]c(=O)n3C)n1	n	x	x	n	x	x
Cc1ccc(CSC2=NCCN2C(=O)c2ccco2)cc1	n	n	n	n	n	94.5
COc1ccc(NC(=O)c2cccnc2N2CCCC2)cc1	n	n	n	n	n	99
CCOc1ccc(C(=O)CCC(=O)O)cc1	n	n	n	n	n	n
O=C(CC1(CC(=O)N2CCOCC2)CCCC1)Nc1ccc(F)cc1	n	x	x	n	x	n
CCN1/C(=C/C(=O)c2ccco2)Sc2ccccc21	n	n	n	n	n	n
COc1ccc(C(C(=O)NC(C)(C)C)N(C(=O)CCC(=O)Nc2cc(C)on2)c2c(C)cccc2C)cc1 (configuration not stated)	n	n	n	n	n	n
Cc1ccc(C(=O)Sc2cccccc2=O)cc1	50	n	n	n	n	99
Cc1ccc2[nH]c(=O)c(CN(Cc3ccc4c(c3)OCO4)Cc3nnnn3Cc3ccco3)cc2c1	n	n	n	n	n	n
CCn1cnc2cc(NCc3ccncc3)ccc21	n	n	n	n	n	82
COC(=O)CSc1nc(C(C)C)nc2ccccc12	n	n	n	n	n	n
CC(=O)c1ccc2c(c1)N(CCCN1CCC(CCO)CC1)c1ccccc1S2	n	x	x	n	x	96.2
O=C(c1cccs1)N1CCN=C1SCc1cccnc1	n	n	n	n	n	98.7
COc1ccc(C(C)=O)cc1CSCCC(=O)O	n	n	n	n	n	98
CCn1c(-c2cc(-c3ccc(C)cc3)nc3ccccc23)n[nH]c1=S	n	n	n	n	n	x
CC1(C)Cc2cccc(OCC(=O)Nc3cc(S(C)(=O)=O)ccc3Cl)c2O1	n	x	x	n	x	x
CC(=O)C(Sc1nccc(-c2cccs2)n1)C(C)=O	36	n	n	n	n	98
O=C(NCCN1CCc2ccccc2C1)Nc1ccc([N+](=O)[O-])cc1	n	n	n	n	58	x
CCOC(=O)/C(C#N)=C\c1ccc(CC)s1	n	n	n	n	n	n
CC1Oc2cc3oc4c(O)c(O)ccc4c(=O)c3c(O)c2C1(C)C (configuration not stated)	n	x	x	n	x	98
CNc1nc(Nc2ccc(C(C)=O)cc2)nc(OC(C(F)(F)F)C(F)(F)F)n1	n	n	n	n	n	100
N#Cc1c(-c2ccco2)ccn(Cc2cccc(F)c2)c1=O	n	+	69.9	n	n	x
SMILES	MLLE-PAM2 inh	PABP FP inh	eIF4H FP inh	Efflux pump mplx	UBC9 SUMO inh	ALR H2O2 inh
CCOC(=O)CC1C(=O)NCCN1Cc1cccs1 (configuration not stated)	n	n	n	n	n	n
C[C@@H]1CN(S(=O)C(C)(C)C)[C@@H](CCO)/C1=C\CCO (some centres not stated)	n	x	x	x	x	x
C[C@@H]1CN([C@@H](C)CO)C(=O)c2cc(C#Cc3ccccc3)cnc2O[C@@H]1CN(C)Cc1ccccn1	n	x	x	x	x	x
CCn1c(CNc2ccc(F)cc2)nnc1SCCN1CCCCC1	n	n	n	n	n	97.6
COc1cc(C(CC(=O)N2CCCC2)c2c(OC)cc(OC)c3ccc(=O)oc23)cc(OC)c1OC (configuration not stated)	43	n	52	n	n	n
O=C1CCNc2ccc(-c3ccccc3)cc21	n	n	n	n	n	n
CCOC(=O)C1=C(N)n2c(s/c(=C\c3ccco3)c2=O)=C(C(=O)OC(C)C)C1c1ccco1 (configuration not stated)	n	n	u	n	n	n
COc1ccccc1NC(=O)NCC(=O)Nc1ccc(F)c(F)c1	n	n	n	n	n	n
O=C(N1CCN=C1SCc1cccnc1)C12CC3CC(CC(C3)C1)C2	n	n	n	n	n	98.9
Cc1ccc(C(=O)Nc2ccc(S(=O)(=O)NC3=NCCCCC3)cc2)cc1S(=O)(=O)N1CCOCC1	n	x	x	n	x	x
CSC1=N/C(=C\c2ccc(C)cc2)C(=O)S1	n	n	n	n	n	x
Cc1cc(NC(=O)CCC(=O)N(Cc2cccs2)C(C)(C)C(=O)NC2CCCCC2)no1	n	n	n	n	n	x
CCC(C(=O)Nc1ccccc1N1CCCC1)c1ccccc1 (configuration not stated)	n	n	n	n	n	97.9
CN(C)/C=N/c1nc2nccc(-c3ccc(F)cc3)n2n1	n	n	n	n	52.1	n
COc1cc(CNc2ccc3c(c2)OCCO3)ccc1OCC(N)=O	n	n	n	n	n	99
CC(C)C(=O)Nc1ncc(C(F)(F)F)cc1Cl	n	n	n	n	n	n
Cc1c(Cl)c(-c2n[nH]c(=S)n2-c2ccc(F)cc2)nn1C	n	n	n	n	n	91.2
COc1ccccc1NC(=O)CSC(N)=O	n	n	n	n	n	99
O=C(CCc1[nH]c2ccccc2c1Sc1ccccc1)NCCO	n	n	n	n	n	99
CC(C)CCN1CCN(C2CCN(c3ccc4c(c3)OCO4)CC2)CC1CCO (configuration not stated)	n	n	n	n	n	99
Cc1nnc(SCC(=O)c2ccccc2F)n1Cc1ccccc1	n	n	n	n	n	94
CCN(CC(=O)NCc1ccc(F)cc1)CC(=O)Nc1cc(S(=O)(=O)N(C)C)ccc1C	n	x	x	n	x	n
Cc1cc(-c2n[nH]c(=S)n2/N=C/c2cccc(O)c2)n[nH]1	n	n	n	n	n	96.3
O=C(O)c1cccc(S(=O)(=O)Nc2ccc(N3CCCCC3)cc2)c1	n	x	x	n	x	99
Cn1c(SCC(=O)c2ccc(O)c(O)c2)nnc1-c1ccccc1	n	n	n	n	n	93
SMILES	MLLE-PAM2 inh	PABP FP inh	eIF4H FP inh	Efflux pump mplx	UBC9 SUMO inh	ALR H2O2 inh
O=C(O)c1cccc(C(=O)O)c1	n	n	n	n	n	n
Cc1ccc(-n2nc3c(=O)n(CCCC(=O)NCc4ccccc4C)nc(C)c3c2C)cc1	n	n	n	n	n	n
COc1cc([N+](=O)[O-])ccc1NC(=O)CCCOc1cc(C)ccc1C	n	n	n	n	n	n
c1ccc(CSc2nc3ncccn3n2)cc1	n	x	x	n	x	x
O=c1c2c([nH]c3ccccc13)CCCC2	n	n	n	n	n	n
CC(C)(C)C(=O)N1CCC2CC1c1cc(Cl)ccc12 (configuration not stated)	n	x	x	x	x	x
Cc1ccc(C)c(NC(=O)NNS(=O)(=O)c2ccc(C)c(C)c2)c1	n	n	n	n	n	85
O=C(c1ccco1)N1CCN=C1SCc1cccnc1	n	n	n	n	n	99.0
CC1(C)CC(=O)C=C(c2n[nH]nc2C2CC2)C1	n	x	x	x	x	x
CC(C)CC(=O)Nc1ccc(Oc2ccc(NC(=O)CC(C)C)cc2)cc1	n	n	n	n	n	n

From PubChem
